Measured values reported in PubChem BioAssay AID1159580 (chemical genetic matrix, 2015).
Screen size: about 5,500 compounds; about 2,000 (36%) were called active. Not shown: some 18% with an inconclusive outcome. No stated cut-off is given here; in the data, active means normalized growth mostly below about 0.91 (no sharp cut-off); inconclusive means no clear call, values can overlap the other calls; inactive means mostly above about 0.92. The list shows a part of the results.

Assay: chemical genetic growth profiling, strain panel (AID 1159580);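 further: tested at 20 µM; growth read once vehicle control cultures reached saturation at 30 °C; 1 = growth at the plate median or of vehicle wells; lower values mean less growth of the strain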
Details: S. cerevisiae deletion strains, growth OD

Measured: normalized growth

O=C(O)c1cc(=O)c2ccc(Cl)cc2[nH]1
inactive: locus YAL013W, strain DEP1, hits give low values 1.01 | locus YAL021C, strain ccr4, hits give low values 1 | locus YAL026C, strain drs2, hits give low values 1.03 | locus YAL030W, strain snc1, hits give low values 1.01 | locus YAL040C, strain CLN3, hits give low values 1.01 | locus YBL061C, strain skt5, hits give low values 1.02 | locus YBR009C, strain hhf1, hits give low values 1.01 | locus YBR021W, strain FUR4, hits give low values 1.01 | locus YBR023C, strain chs3, hits give low values 1.02 | locus YBR171W, strain sec66, hits give low values 1.03 | locus YBR229C, strain ROT2, hits give low values 1.02 | locus YBR231C, strain swc5, hits give low values 1.02 | locus YBR279W, strain paf1, hits give low values 1.01 | locus YCL011C, strain gbp2, hits give low values 1.02 | locus YCL016C, strain dcc1, hits give low values 1.04 | locus YCL029C, strain bik1, hits give low values 0.998 | locus YCL061C, strain MRC1 (second series), hits give low values 1.01 | locus YCL061C, strain MRC1, hits give low values 1.01 | locus YCL069W, strain vba3, hits give low values 1.01 | locus YCR088W, strain abp1, hits give low values 1.01 | locus YDL005C, strain med2, hits give low values 1.02 | locus YDL035C, strain GPR1, hits give low values 1.02 | locus YDL040C, strain nat1, hits give low values 1.01 | locus YDL074C, strain BRE1, hits give low values 1.06 | locus YDL101C, strain DUN1, hits give low values 1.01 | locus YDL134C, strain PPH21, hits give low values 1.01 | locus YDL185W, strain tfp1, hits give low values 0.988 | locus YDL192W, strain arf1, hits give low values 0.993 | locus YDR001C, strain nth1, hits give low values 1.01 | locus YDR069C, strain doa4, hits give low values 0.999 | locus YDR101C, strain arx1, hits give low values 0.999 | locus YDR137W, strain rgp1, hits give low values 1.01 | locus YDR150W, strain NUM1, hits give low values 1.01 | locus YDR159W, strain sac3, hits give low values 0.998 | locus YDR162C, strain NBP2, hits give low values 1.01 | locus YDR195W, strain ref2 1 | locus YDR297W, strain sur2, hits give low values 1.02 | locus YDR318W, strain mcm21, hits give low values 0.989 | locus YDR334W, strain swr1, hits give low values 1.01 | locus YDR335W, strain msn5, hits give low values 1.03 | locus YDR363W, strain ESC2, hits give low values 1.03 | locus YDR388W, hits give low values 0.999 | locus YDR392W, strain spt3, hits give low values 1.07 | locus YDR502C, strain sam2, hits give low values 1.01 | locus YEL003W, strain gim4, hits give low values 1.02 | locus YEL037C, strain rad23, hits give low values 1.02 | locus YEL061C, strain CIN8 (second series), hits give low values 1.01 | locus YEL061C, strain CIN8, hits give low values 1.01 | locus YER002W, strain NOP16, hits give low values 1.03 | locus YER015W, strain faa2, hits give low values 1.02 | locus YER016W, strain bim1, hits give low values 1.04 | locus YER110C, hits give low values 0.99 | locus YER111C, strain swi4, hits give low values 1.01 | locus YER155C, strain BEM2 (second series), hits give low values 1.02 | locus YER155C, strain BEM2, hits give low values 1.01 | locus YER167W, strain BCK2, hits give low values 0.995 | locus YFR010W, strain ubp6, hits give low values 0.986 | locus YGL078C, strain dbp3, hits give low values 1 | locus YGL086W, strain mad1, hits give low values 1 | locus YGL167C, strain pmr1, hits give low values 1.01 | locus YGL173C, strain kem1, hits give low values 1.02 | locus YGL227W, strain vid30, hits give low values 1.04 | locus YGL240W, strain doc1, hits give low values 1.01 | locus YGL248W, strain PDE1, hits give low values 1.03 | locus YGL253W, strain hxk2, hits give low values 1.02 | locus YGR078C, strain PAC10, hits give low values 1.03 | locus YGR135W, strain pre9, hits give low values 0.976 | locus YGR252W, strain gcn5, hits give low values 0.992 | locus YHR013C, strain ard1, hits give low values 1.04 | locus YHR027C, strain rpn1, hits give low values 0.994 | locus YHR030C, strain SLT2, hits give low values 1.01 | locus YHR079C, strain IRE1 (second series), hits give low values 0.99 | locus YHR094C, strain hxt1, hits give low values 0.992 | locus YHR129C, strain ARP1, hits give low values 1.02 | locus YHR142W, strain chs7, hits give low values 1.04 | locus YHR200W, strain rpn10, hits give low values 0.992 | locus YIL066C, strain RNR3, hits give low values 1.03 | locus YIL073C, strain SPO22, hits give low values 0.979 | locus YIL125W, strain kgd1, hits give low values 0.994 | locus YIR030C, strain dcg1, hits give low values 0.995 | locus YJL092W, strain hpr5, hits give low values 1.02 | locus YJL095W, strain BCK1 (second series), hits give low values 1.03 | locus YJL095W, strain BCK1, hits give low values 1.04 | locus YJL115W, strain asf1, hits give low values 1.01 | locus YJL129C, strain trk1, hits give low values 1.03 | locus YJL134W, strain LCB3, hits give low values 1.01 | locus YJL154C, strain vps35, hits give low values 1.01 | locus YJL164C, strain tpk1, hits give low values 1.01 | locus YJL166W, strain qcr8, hits give low values 1.02 | locus YJL168C, strain set2, hits give low values 0.992 | locus YJL187C, strain SWE1 (second series), hits give low values 1.04 | locus YJL187C, strain SWE1, hits give low values 1.02
